Source: PubChem
Hits are enriched below; roughly 10% of the tested compounds scored in any of these assays.
Luciferase inh – blocks purified firefly luciferase enzyme activity; actives 2.5% (n = 76,000); purified P. pyralis luciferase, luminescence, biochemical; Potency, µM (doses to about 115 µM), usual class: inhibitors; AID 1347043; P08659; note: nearly all actives have a fitted effect of over 65% in size
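Purified 10nM P. pyralis luciferase with 10uM D-luciferin and 10uM ATP in 50mM Tris acetate pH 7.5, 10mM Mg acetate, 0.01% Tween-20, 0.05% BSA. qHTS titration; luminescence read by CCD imager.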
GPT2 inh – blocks human glutamate pyruvate transaminase 2; Recombinant GPT2, coupled pyruvate oxidase/HRP Amplex Red fluorescence; Potency, µM (doses to about 57.7 µM), inactives show at the top dose activity change, negative = inhibition, usual class: inhibitors; actives 0.25% (n = 100,000); note: nearly all actives have a fitted effect of over 60% in size
Target sequence (Q8TD30 whole entry, looked up): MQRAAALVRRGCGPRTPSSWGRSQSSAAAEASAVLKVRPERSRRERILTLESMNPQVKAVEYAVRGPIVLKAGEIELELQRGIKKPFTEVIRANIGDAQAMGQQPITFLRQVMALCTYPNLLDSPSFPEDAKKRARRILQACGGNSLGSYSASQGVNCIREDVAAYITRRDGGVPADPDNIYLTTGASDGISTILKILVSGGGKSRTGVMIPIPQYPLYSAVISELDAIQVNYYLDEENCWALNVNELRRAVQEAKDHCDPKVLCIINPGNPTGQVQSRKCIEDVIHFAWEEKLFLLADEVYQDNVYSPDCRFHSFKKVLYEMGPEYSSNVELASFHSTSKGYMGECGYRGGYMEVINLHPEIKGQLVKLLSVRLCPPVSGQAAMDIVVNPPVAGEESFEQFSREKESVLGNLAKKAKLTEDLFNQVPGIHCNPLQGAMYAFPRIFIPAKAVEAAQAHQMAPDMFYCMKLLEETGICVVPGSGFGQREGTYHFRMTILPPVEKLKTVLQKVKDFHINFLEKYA
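Fluorescence read-out: pyruvate from GPT2 turnover coupled to pyruvate oxidase, HRP and Amplex Red (0.2mM ThPP, 0.2U/mL PO and HRP, 50uM Amplex final). Substrates 250uM a-KG, 2mM L-alanine; enzyme 10ng/uL; 30 min RT.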
NIH3T3 tox – cytotoxic compounds in NIH 3T3 cells | NIH 3T3 viability, CellTiter-Glo ATP luminescence, 48-72 h | Potency, µM (series often up to 96.7 µM), for inactives: top-dose activity change, negative = cytotoxicity, usual class: inhibitors | actives 4.3% (n = 94,000); note: nearly all actives have a fitted effect of over 55% in size
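Mouse fibroblast NIH 3T3 cells, 400 per well, received compound via pintool and were incubated for 48 or 72 hr prior to CellTiter-Glo ATP luminescence measurement.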
HEK293 tox – HEK 293 cell cytotoxicity | HEK 293 viability, ATP luminescence (CellTiter-Glo), 48-72 h | Potency, µM (doses to about 115 µM), for inactives: top-dose activity change, negative = cytotoxicity, hits mostly inhibitors | actives 6.6% (n = 94,000) | AID 1345083; note: nearly all actives have a fitted effect of over 60% in size
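250 HEK 293 cells/well; compound by pintool; incubated 48 or 72 hr at 37 degree Celsius; CellTiter-Glo added, 10 min RT, luminescence imaged.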
NPR1 antag – blocks ANP-stimulated signaling of human Npr1 receptor | P16066 | HEK293 hNpr1 GloSensor cGMP, ANP-stimulated luminescence | Potency, µM (titrated, usually from 46.3 µM), for the others: at the highest dose activity change, negative = inhibition, hits mostly inhibitors | actives 1.6% (n = 76,000) | AID 1347048; calls by dose curve; note: nearly all actives have a fitted effect of over 60% in size
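Compound pre-incubated 30 min at room temperature on GloSensor-loaded HEK293 cells stably carrying hNpr1 and the pGS-40F cGMP biosensor. Stimulation uses hNppA at 0.1 nM final; luminescence is taken at baseline and 20 min post-agonist.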
* hit, by the source's call; i = inactive; ? = inconclusive; . = no result given; ! = not confirmed by another sample; [ ] = another dose, or the depositor's remark. Unless noted, calls come from the whole dose curve; as a rule, active = well fitted curve in the direction sought with a large enough effect; inconclusive = small, poorly fitted or top-dose-only effect, or another doubt; inactive = no such curve, though single readings can be large; an effect the other way counts as inactive or inconclusive. % is set by controls: 0 for no effect and ±100 for the full control effect; potency is the fitted concentration of half-maximal effect.

SMILES	Luciferase inh	GPT2 inh	NIH3T3 tox	HEK293 tox	NPR1 antag
Cc1ccc([S+](=O)([O-])NC2CCN(Cc3cccc(-c4cccs4)c3)CC2)cc1	.	-11%	11µM*	?	.
CN1CCC2(C1)CN(CC1CCOCC1)c1ccc(C(=O)NCCCO)cc12 (centres undefined)	i	?	89µM*	?	-1%[70.6 µM]
CCC(NC(=O)c1ccc2nc(-c3ccc(F)cc3)cn2c1)c1cccnc1 (centres undefined)	16µM*	?	?	?	2%
O=C(NC1CCN(c2cc(-c3ccc(F)cc3)[nH]n2)C1)c1cc(F)ccc1Cl (centres undefined)	i	?	?	?	-17%
CCN1CC2(CCN(C(=O)CC(N)c3ccc(OC)c(OC)c3)CC2)CC1=O (centres undefined)	i	?	-10%	-15%	-1%
COc1ccc(CC(=O)NCCNC(=O)c2ccc(-c3cccc(C(F)(F)F)c3)cc2)cc1	.	.	-24%	25µM*	.
Cc1cc(Cn2cnc3c2C[C@@H](C(=O)O)N(C(=O)C(c2ccccc2)c2ccccc2)C3)ccc1N	.	-5%	.	.	.
CCCCc1ccc(NC(=O)CN2C(=O)NC(c3ccc(C)cc3)C3=C2COC3=O)cc1 (centres undefined)	i	i	?	45µM*	-14%
O=C(CSc1ccccc1)N1CCc2nc3cc(-c4ccccc4)[nH]n3c(=O)c2C1	?	-3%	i	-8%	4%
Cc1ccc(-c2cc3c(=O)n(CCNC(=O)c4cc(F)ccc4F)ccn3n2)c(C)c1	?	i	-19%	-10%	-20%
Cc1ccc(F)c(OC2(C(=O)O)CCN(CC3[C@H]4CNC[C@@H]34)CC2)c1 (some centres undefined)	i	i	-10%	-2%	2%
CN(Cc1cc(C[C@@H]2C[C@H](NCc3ccccn3)C2(C)C)no1)c1ccccc1	i	?	79µM*	56µM*	-14%[70.6 µM]
Cn1cc(CN2CCOC[C@H]2c2nc(C(C)(C)C)co2)c2ccccc21	i	0%[88.5 µM]	?	89µM*	9%[70.6 µM]
CCc1cccc2c(C(CC(=O)NCc3ccco3)c3cccc([N+](=O)[O-])c3)c[nH]c12 (centres undefined)	i	i	32µM*	45µM*	-5%
COc1ccc([C@H]2C[C@@H](O)[C@@H](O)[C@@H]2NCc2nc3ccccc3n2C)cc1	i	i	-10%[174 µM]	-4%[172 µM]	0%[70.6 µM]
Cc1ccc(NC(=O)C2CCCN(c3ccnc4ccnn34)C2)cc1 (centres undefined)	.	-18%	?	35µM*	.
CCS(=O)(=O)N1CCN(c2ccc(Nc3ncc(C(N)=O)c(NC4CC4)n3)cc2)CC1	.	i	.	.	.
CCCn1ccc2sc(C)c(C(=O)N3CCN(c4ccccn4)CC3)c2c1=O	i	i	?	?	0%
COc1ccc(-c2nc(N3CCOC[C@H]3C)cc3c2CN(C(C)C)C3=O)cc1	i	-2%[88.5 µM]	79µM*	112µM*	3%[70.6 µM]
CC1=C(C(=O)O)/C(=C\CO[C@@H]2O[C@H](CO)[C@@H](O)[C@H](O)[C@H]2O)C(OC(=O)/C=C\c2ccc(O)cc2)C1 (some centres undefined)	.	0%[27.3 µM]	.	.	.
C[S+](=O)([O-])c1ccc(-c2nccc3c(=O)cc(-c4cccnc4)oc23)cc1	i	?	25µM*	?	-3%[70.6 µM]
Cc1cnc(C(=O)N2CCCCCCn3c(nnc3-c3ccc(F)cc3)CC2)cn1	i	?	?	-12%	-2%
CN(Cc1ccccc1)C(=O)C[C@@H]1CCNC[C@@H]1Cc1cc(COc2ccccc2)on1	i	1%[88.5 µM]	28µM*	50µM*	-20%[70.6 µM]
COc1ccc(C(=O)N[C@H]2CO[C@H]3[C@@H]2OC[C@@H]3n2cc(CC3CCCCC3)nn2)cc1	i	i	?	?	-26%[70.6 µM]
